# A selection: hits, their analogues and other compounds. The true share with any hit is near 4.5%.
# PrP UTR inh – inhibition of PrP 5' UTR reporter expression. cell-based PrP 5' UTR mRNA reporter, plate reader. inhibition, % (test concentration not listed). 0.35% of 340,000 active; in the data active means inhibition above about 52%; further: 0 = median of the neutral control wells
# PrPC surface inh – inhibitors of human cell surface prion protein PrPC, primary screen, cell-based, TR-FRET; Major prion protein (Homo sapiens), P04156; TR-FRET read-out; inhibition, % at 13.8 µM; 0.43% of 370,000 active; AID 720596, 2013; in the data active means inhibition above about 24%; further: 0% = median of the test wells and 100% = reference compound wells
# GDH-TPI counter-1 – GDH-TPI coupling enzyme inhibitors, primary screen, artefact control for M. tuberculosis FBA inhibitor project, biochemical, absorbance, full deck; GDH-TPI coupled enzyme counterscreen, NADH absorbance; inhibition, % at 4.8 µM; 1.2% of 360,000 active; AID 588335, 2011; in the data active means inhibition above about 30%;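 further: 0% = DMSO wells and 100% = wells lacking the enzyme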
# Mtb FBA inh – Mtb FBA enzyme inhibitors, primary screen, biochemical, fluorescence, strain H37Rv; Fructose-bisphosphate aldolase (Mycobacterium tuberculosis (strain ATCC 25618 / H37Rv)), …; purified M. tuberculosis FBA, fluorescence read-out; inhibition, % at 1 µM; 2.3% of 360,000 active; AID 588726, 2011;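 further: 0% = vehicle and 100% = reference inhibitor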
# Target sequence (P9WQA3 whole entry, looked up): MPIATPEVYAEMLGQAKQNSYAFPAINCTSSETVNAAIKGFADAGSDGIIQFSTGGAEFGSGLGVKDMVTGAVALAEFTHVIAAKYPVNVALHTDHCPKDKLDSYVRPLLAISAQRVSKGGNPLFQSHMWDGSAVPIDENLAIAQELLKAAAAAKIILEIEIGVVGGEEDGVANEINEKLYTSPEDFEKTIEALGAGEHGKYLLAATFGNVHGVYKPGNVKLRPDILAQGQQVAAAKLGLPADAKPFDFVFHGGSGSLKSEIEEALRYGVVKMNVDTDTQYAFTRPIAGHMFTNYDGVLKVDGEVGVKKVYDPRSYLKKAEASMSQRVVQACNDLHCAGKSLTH
# PfHsp40 rescue – rescue of yeast from PfHsp40 toxicity, primary screen, S. cerevisiae, ATP luminescence; S. cerevisiae expressing PfHsp40, growth rescue; growth rescue, % at 12.5 µM; 0.68% of 340,000 active; in the data active means growth rescue above about 28%, passing the limit was not always enough;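 further: yeast W303a lacking pdr1 and pdr3 grown in galactose medium; growth measured after three days at 30 °C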
# BJeLR lethal – MLPCN primary cell-based screen for lethality selective to Ras in HRASV12 cells. inhibition, % (no concentration beside the values). BJeLR (HRASV12) viability, CellTiter-Glo ATP luminescence, 48 h. 0.17% of 300,000 active; in the data active means inhibition above about 50%
# Mtb FBA inh conf – M. tuberculosis aldolase blockers, biochemical, fluorescence, strain H37Rv, confirmation; inhibition, % at 1 µM; 78% of 5,600 active; shares compounds with Mtb FBA inh; purified M. tuberculosis FBA, fluorescence read-out;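 further: 0% = vehicle wells and 100% = reference inhibitor wells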
# GDH-TPI counter-2 – GDH-TPI coupling enzyme inhibitors, artefact control for M. tuberculosis FBA inhibitor project, biochemical, fluorescence, high throughput. AID 652141, 2013. shares compounds with Mtb FBA inh. 81% of 5,600 active. GDH-TPI coupled enzyme counterscreen. inhibition, % at 1 µM; in the data active means inhibition above about 10%
# Active calls of the source: *; x = not tested or not shown; + = active, no number. Unless noted, no stated cut-off is given here; in the data, active means inhibition above about 27%; inactive means the rest.
SMILES,PrP UTR inh,PrPC surface inh,GDH-TPI counter-1,Mtb FBA inh,PfHsp40 rescue,BJeLR lethal,Mtb FBA inh conf,GDH-TPI counter-2
C[C@]12c3[nH]c4cc(-c5ccco5)ccc4c3CCN1C(=O)[C@@H](CC(=O)NCCCn1ccnc1)C[C@@H]2C(=O)N1CCCCC1,-27,-8,10,26,0,x,x,x
CCc1nc(Nc2ccncc2)c2oc3ccccc3c2n1,-13,2,40*,57*,-2,-11,49*,41*
O=C(O)c1c(-c2ccccc2)c2oc3ccccc3c2[nH]c1=O,-30,-4,17,108*,0,-5,90*,70*
CCOc1ccccc1OCCCC(=O)Nc1nc2ccccc2[nH]1,-12,2,2,1,0,0,x,x
CCCOC(=O)c1ccc(NC(=O)c2cc(=O)[nH]c3ccccc23)cc1,-4,7,18,0,1,-8,x,x
C(=Nc1ccccc1)c1ccc[nH]1,-20,-6,3,-1,0,x,x,x
O=C1CSc2ccc(C(=O)N3CCCC(C(=O)N4CCN(c5ccc(F)cc5)CC4)C3)cc2N1 (stereo not given),x,-7,x,x,x,x,x,x
CC1CCN(CC(CS(=O)(=O)c2ccc([N+](=O)[O-])cc2)N2CCC(C)CC2)CC1 (stereo not given),-8,-16,10,55*,-1,33,74*,60*
O=S(=O)(NCc1ccc(Cl)cc1)c1ccc(Br)cc1C1CC[C@@H](O)C1 (stereo not given in full),x,-2,x,x,x,x,x,x
COc1ccc(C(=O)Nc2ccc3c(c2)C(=O)N(C)[C@H]2CC[C@H](CC(=O)NCC4CC4)O[C@@H]2CO3)cc1,x,1,x,x,x,x,x,x
Cc1ccc2cc3cc(C(=O)NCc4ccco4)oc3nc2c1,-29,1,34*,46*,0,1,8,-5
Oc1[nH]c2ccccc2c1C1=NCCCC1,4,4,27,0,-1,8,x,x
COc1ccc2nc(C)cc(Nc3ccc(C(=O)O)cc3)c2c1,-5,x,3,0,1,-4,x,x
CCOc1ccc(N=c2oc3cc(O)ccc3cc2C(=O)NCC2CCCO2)cc1 (stereo not given),-19,-4,2,56*,-1,-13,39*,36*
CCN(CC)CCNc1cc(C)c(C#N)c2nc3ccccc3n12,-12,-2,13,86*,-1,5,24,16*
CN(C)CCSc1nc(N)c2c3c(sc2n1)CN(C)CC3,-27,-7,27,38*,1,-2,73*,62*
CC1CC(C)CN(c2oc(-c3ccccc3F)nc2C#N)C1 (stereo not given),-14,-5,10,60*,0,-4,101*,78*
CCOC(=O)c1sc2nc(N3CCOCC3)c3c(c2c1N)CC(C)(C)N(C)C3,-23,-7,11,59*,1,5,6,5
CCOc1ccc(CCNC(=O)C2CCCCC2)cc1OCC,x,-4,x,x,x,x,x,x
O=C1C(C=Nc2ccc(F)cc2)=C(O)c2ccccc21,-102,1,5,0,-2,2,x,x
COCCNc1nnc(SC(C)C(=O)Nc2ccc(-c3nc4ccc(C)cc4s3)cc2)s1 (stereo not given),-80,8,29,40*,0,3,+,+
O=C(Oc1ccc2c(=O)c(Oc3ccc4ccccc4c3)coc2c1)c1ccco1,-18,2,-10,40*,0,-1,42*,35*
O=C(C1CCCCC1)N1CCc2ccccc21,-7,2,-4,-2,-1,-1,x,x
O=C1c2ccccc2NC(c2ccccn2)N1c1ccc(Cl)cc1 (stereo not given),-20,-4,-2,18,1,-1,x,x
Cc1n[nH]c(C)c1S(=O)(=O)NCCc1ccccc1,x,1,x,x,x,x,x,x
SMILES,PrP UTR inh,PrPC surface inh,GDH-TPI counter-1,Mtb FBA inh,PfHsp40 rescue,BJeLR lethal,Mtb FBA inh conf,GDH-TPI counter-2
C[C@H](N)C(=O)N1CCC(C(=O)N[C@@H](Cc2ccccc2)C(=O)Nc2ccc(F)cc2)CC1,17,11,9,4,0,-2,x,x
CCOC(=O)C1=CCN(S(=O)(=O)c2ccc(Cl)cc2)C1c1cccc(Cl)c1 (stereo not given),x,7,x,x,x,x,x,x
CC(C)CN(C(=O)COc1ccc2ccc(=O)oc2c1)C1CCS(=O)(=O)C1 (stereo not given),7,-6,10,22,0,3,x,x
Cc1cccc(NS(=O)(=O)Cc2ccccc2)n1,-8,-2,10,66*,-1,8,66*,54*
CS(=O)(=O)NN1C(=O)c2ccccc2NC1c1cccc2cccnc12 (stereo not given),-17,-4,1,5,1,3,x,x
COc1ccccc1N1CCN(C(=O)c2cc3c(=O)n4cccc(C)c4nc3s2)CC1,-9,-11,15,41*,-1,-1,+,180*
Clc1cc2c(cc1/C=N/Nc1nc(N3CCOCC3)nc(N3CCOCC3)n1)OCO2,-29,-13,8,-9,1,-1,x,x
CCC[C@H]1[C@@H](NC(=O)c2cccnc2)CC[C@@]23CCCN2C(=O)CCC[C@@H]13,x,-16,x,x,x,x,x,x
O=C(O)c1ccccc1Nc1cc(Cl)c2nonc2c1[N+](=O)[O-],-15,-23,13,-18,0,7,x,x
Cc1ccc(/C=C2\OC(=O)c3ccccc32)cc1,-16,8,23,45*,-1,7,-2,-6
N#Cc1c2c(c(NCc3ccco3)n3c1nc1ccccc13)CCC2,17,-8,14,90*,18,-1,+,+
CCCN1C(=O)c2ccccc2NC1c1ccc(Br)cc1 (stereo not given),6,0,13,68*,3,-13,68*,60*
O=C1NC(=O)c2c(NC(=O)C3CCCO3)cccc21 (stereo not given),-14,-1,16,36*,0,2,97*,88*
O=C(Nc1ccc(-c2nc3ccccc3[nH]2)cc1)c1ccccc1NS(=O)(=O)c1ccc(F)cc1,-2,7,31*,87*,1,-13,+,+
COc1ccc2c(C)cc(=O)oc2c1C,-24,-5,2,54*,0,4,+,196*
CSc1ncccc1C(=O)Nc1ccc(OC(F)(F)F)cc1,-18,8,1,44*,1,-4,33*,34*
CCCCc1cc(=O)oc2cc(C)cc(OCC(=O)N3C[C@H]4C[C@@H](C3)c3cccc(=O)n3C4)c12,-1,-2,13,42*,0,1,51*,38*
